Shown are actives, neighbours in structure and some others; about 1.7% of the full set was active somewhere.
GLP1R cytotox = cytotoxicity in counter-screen for GLP-1R inverse agonists; Potency, µM (highest dose often 38.3 µM), actives largely listed as inhibitors; AID 624418; HEK293 cAMP-luciferase reporter cells, luminescence, 24 h; 0.13% of 410,000 active;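 note: loss of luciferase light is scored as toxicity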
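Seeding density was 200 cells/uL; after overnight-length (12 h) culture, 23 nL compounds went on for 24 h at 37 °C. Readout used a luciferase detection reagent, luminescence taken after 12 min at room temperature.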
PTHR1 ag = agonists of human PTHR1 parathyroid hormone receptor; 0.075% of 410,000 active; Potency, µM (titrated, usually from 115 µM), most hits filed as activators; Q03431; HEK293 GP2 PTHR1 cells, GloSensor cAMP luminescence, 1 h; AID 743266; note: nearly all actives have a fitted effect of over 55% in size
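HEK-293-derived GP2 cells expressing PTHR1 and a GloSensor cAMP reporter, 3,000/well, plated overnight, given luciferin plus IBMX (each 0.5 mM as added) for 1 h at 37 °C, then compound for 1 h at 37 °C. Luminescence was read after 15 min at room temperature.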
GLP1R ag = agonists of human GLP-1 receptor; P43220; HEK293 GLP-1R CRE-luciferase, luminescence, 4-6 h; cells express a hypersensitive GLP-1R form; Potency, µM (series often up to 45.6 µM), actives largely listed as activators; 0.007% of 380,000 active; AID 624172
Target sequence (P43220 whole entry, looked up): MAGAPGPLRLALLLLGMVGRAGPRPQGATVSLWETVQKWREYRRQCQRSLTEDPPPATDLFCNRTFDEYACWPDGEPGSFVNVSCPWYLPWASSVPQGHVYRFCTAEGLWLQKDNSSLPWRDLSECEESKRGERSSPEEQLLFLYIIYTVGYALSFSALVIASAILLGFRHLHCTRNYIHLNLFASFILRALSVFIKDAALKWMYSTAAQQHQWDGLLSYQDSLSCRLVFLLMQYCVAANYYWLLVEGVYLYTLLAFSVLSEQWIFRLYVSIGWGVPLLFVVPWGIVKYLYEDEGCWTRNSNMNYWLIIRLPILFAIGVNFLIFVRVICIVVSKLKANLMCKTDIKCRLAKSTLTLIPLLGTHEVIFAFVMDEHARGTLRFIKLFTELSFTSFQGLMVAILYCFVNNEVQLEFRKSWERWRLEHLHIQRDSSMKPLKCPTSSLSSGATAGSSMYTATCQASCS
GLP-1R inv ag = GLP-1 receptor (human) inverse agonism. HEK293 GLP-1R CRE-luciferase, luminescence, 24 h; GLP-1R form is constitutively active. Potency, µM (series often up to 38.3 µM), most hits filed as inhibitors. 1.6% of 410,000 active. AID 624417; note: nearly all actives have a fitted effect of over 55% in size
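Cells are plated, allowed 12 hours at 37 deg C, then treated with compounds for 24 hr before luciferase detection reagent is added and luminescence is read after 12 min at room temperature. The HEK293 line carries constitutively active GLP-1R with a cAMP-responsive reporter.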
Each line names hits and unclear results; the compound was inactive in the other large screens. Calls come from the whole dose curve; as a rule, active = well fitted curve in the direction sought with a large enough effect; inconclusive = small, poorly fitted or top-dose-only effect, or another doubt; inactive = no such curve, though single readings can be large; an effect the other way counts as inactive or inconclusive.

Cc1cccn2c(=O)cc(COc3cccc(NC(=O)COc4ccc(F)cc4)c3)nc12	none (no result: GLP1R ag)
COc1cccc(/C=N/Nc2ccc([N+](=O)[O-])cc2)c1O	GLP1R cytotox inconclusive, GLP-1R inv ag 1.8µM
COc1ccc(CNS(=O)(=O)c2cc3c(cc2C)N(C)CCO3)cc1	GLP-1R inv ag 7.9µM
CN1C2CCC1CC(OC(=O)c1ccc([N+](=O)[O-])cc1)C2 (configuration not stated)	GLP-1R inv ag 4µM
O=C(CCN1CCN(CCO)CC1)N1c2ccccc2Sc2ccc(C(F)(F)F)cc21	none
C[C@@H]1CN([C@H](C)CO)C(=O)c2c(c3ccccc3n2C)-c2ccccc2CO[C@H]1CN(C)Cc1ccc(C(F)(F)F)cc1	GLP1R cytotox inconclusive, GLP-1R inv ag 5µM
Cc1nc(Nc2ccc(F)cc2)[nH]c(=O)c1CCC(C)C	GLP1R cytotox inconclusive, GLP-1R inv ag 7.9µM
COc1ccccc1N1CCN(Cc2ccccc2Cl)CC1	none
COc1nn(CSP(=S)(OC)OC)c(=O)s1	none (no result: GLP1R cytotox, PTHR1 ag, GLP-1R inv ag)
CCn1ccnc1CN1CCCC(C(=O)c2ccc(SC)cc2)C1 (configuration not stated)	GLP1R cytotox 13µM, GLP-1R inv ag inconclusive
COC(=O)C1=C(c2ccc(F)cc2OCc2ccccc2)C[C@@H]2CC[C@H]1N2C(=O)NCCc1ccc(F)cc1	GLP-1R inv ag 7.1µM
Cc1ccc(-c2nnc(N3CCC(C)CC3)c3ccccc23)cc1C	GLP1R cytotox inconclusive, GLP-1R inv ag 2.5µM
COc1ccc(NC(=O)c2c(C)nn(Cc3ccccc3Cl)c2Cl)cc1Cl	none
CN1C(=O)C(=Cc2ccccc2OCc2ccc(C(=O)O)cc2)C(=O)N(C)C1=O	none
COC(=O)c1cc(=O)n(-c2ccc(F)cc2)c(=Nc2ccc(F)cc2)s1	GLP1R cytotox inconclusive, GLP-1R inv ag 4.5µM
C[C@H](N)C(=O)c1ccccc1	none (no result: GLP1R cytotox, PTHR1 ag, GLP-1R inv ag)
Cc1ccc2c(c1)[C@]13CCCC[C@@H]1[C@@H](C2)N(C)CC3	none (no result: GLP1R cytotox, PTHR1 ag, GLP-1R inv ag)
COc1ccc(CNCC(=O)N2CCC3(CC2)OCCO3)cc1	none
O=c1c2ccccc2nc(/C=C/c2ccc(O)cc2)n1-c1ccc(O)cc1	none
Cc1ccc(N2C(=O)NC(=O)/C(=C\c3cc(C)n(-c4sc5c(c4C#N)CCCC5)c3C)C2=O)cc1	GLP-1R inv ag 3.5µM
O=C(Cn1ncc(Cl)c(Cl)c1=O)NCC1CCCCC1	GLP1R cytotox 10µM, GLP-1R inv ag inconclusive
COC(=O)C1=CN(c2ccc(C(C)(C)C)cc2)C(N)=C(C#N)C1c1cccc([N+](=O)[O-])c1 (configuration not stated)	GLP-1R inv ag inconclusive (no result: GLP1R ag)
CCC(=O)OC1[C@@H](N2CCCCC2)C[C@H]2[C@@H]3CC[C@H]4C[C@H](OC(C)=O)[C@@H](N5CCCCC5)C[C@]4(C)[C@H]3CC[C@]12C (some centres not stated)	none (no result: GLP1R cytotox, PTHR1 ag, GLP-1R inv ag)
Cc1ccc(-c2n[nH]c3c2C(c2cccs2)N(c2ccc(Cl)cc2)C3=O)cc1 (configuration not stated)	GLP1R cytotox inconclusive, GLP-1R inv ag 7.9µM
CCn1nc(-c2cccs2)nc2c(=O)n(C)c(=O)nc1-2	GLP1R cytotox inconclusive, GLP-1R inv ag 2.8µM
COC(=O)C(O)(c1ccc(NC(=S)NC(=O)c2ccc(Cl)cc2Cl)c(C)c1)C(F)(F)F (configuration not stated)	GLP1R cytotox inconclusive, GLP-1R inv ag inconclusive
Cc1c(C(=O)NCc2cccc(C(F)(F)F)c2)sc(=O)n1Cc1ccc(C(=O)N(C)C)cc1	none
COc1ccc(CS(=O)(=O)/C(Cl)=C(/Cl)C(=O)Nc2ccc(OC)nc2)cc1	GLP1R cytotox 11µM, GLP-1R inv ag inconclusive
Cc1ccc(S(=O)(=O)N2CCC(C(=O)OCc3ccccc3)CC2)cc1C	GLP-1R inv ag 10µM
O=c1[nH]c(=O)n(C2CCCCCC2)c(O)c1C=NCc1ccc(F)cc1	GLP-1R inv ag 10µM
CCCCCCCCCCCCCCCC[n+]1ccccc1	GLP1R cytotox inconclusive, GLP-1R inv ag 3.5µM

Screens deposited in PubChem by National Center for Advancing Translational Sciences (NCATS).
